Activity calls are given as the source filed them. The calls were made as follows: active = hit-call score of the fitted dose curve at least 0.9, where 1 is the maximum; inactive = score below 0.9.
Tests used:
[1] = APR_HepG2_CellCycleArrest_24hr: Apredica 24-hour HepG2 Assay for Cell Cycle Arrest (AID 2282905); conditions: imaging, actives raise or lower the signal;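 also: cell cycle arrest scored as ratio of 2N to 4N nuclear DNA content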
In short: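 Cell cycle arrest is scored from nuclear DNA content measured by high-content imaging of Hoechst 33342-stained HepG2 cells following 24-hour treatment at ten concentrations up to 200 uM, with DMSO as baseline.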

[2] = APR_HepG2_CellLoss_24hr: Apredica 24-hour HepG2 Assay for Cell Loss (AID 2282908); conditions: high-content imaging;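 as to AC50: fit in both directions so a hit may be cell loss or gain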
In short: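 Cell number is quantified by fluorescence imaging of Hoechst 33342-stained nuclei following dosing at 0.39–200 uM in 0.5% DMSO. Curves are fitted in both directions from the DMSO baseline.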

[3] = APR_HepG2_MicrotubuleCSK_24hr: Apredica 24-hour HepG2 Assay for Microtubule CSK Stabilty (AID 2282909); conditions: HepG2 microtubule cytoskeleton imaging, actives raise or lower the signal
In short: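 Steps: dose HepG2 for 24 h (0.39–200 uM, 0.5% DMSO); fix 30 min in 3.7% formaldehyde at room temperature; permeabilize; stain alpha-tubulin 60 min; image microtubule cytoskeleton at 20x. Signal change fitted in both directions relative to DMSO.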

[4] = APR_HepG2_MitoticArrest_24hr: Apredica 24-hour HepG2 Assay for Mitotic Arrest (AID 2282910); conditions: high-content imaging, actives raise or lower the signal
In short: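 HepG2 cells, 24 h exposure at 0.39-200 uM (10 concentrations, duplicate, 0.5% DMSO). Fixed, stained for phospho-histone H3 with Hoechst; imaged by high-content microscopy, bidirectional fit versus DMSO.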

[5] = APR_HepG2_MitoMembPot_24hr: Apredica 24-hour HepG2 Assay for Mitochondrial Membrane Potential (AID 2282911); conditions: imaging, actives raise or lower the signal
In short: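 HepG2, 24 hr dosing, 10 concentrations 0.39–200 uM, 0.5% DMSO final. Live-cell MitoTracker Red CMXRos 250 nM 30 min, then 3.7% formaldehyde fix. HCS fluorescence imaging, 20x; bidirectional fit vs DMSO baseline.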

[6] = APR_HepG2_MitoMass_24hr: Apredica 24-hour HepG2 Assay for Mitochondrial Mass (AID 2282912); conditions: high-content imaging, actives raise or lower the signal
In short: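 The liver line HepG2 was dosed in duplicate across a 0.39–200 uM series, with final DMSO held at 0.5% v/v, and harvested at 24 hr. High-content imaging measured mitochondrial dye staining.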

[7] = APR_HepG2_CellCycleArrest_72hr: Apredica 72-hour HepG2 Assay for Cell Cycle Arrest (AID 2282914); conditions: high-content imaging, actives raise or lower the signal
In short: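 HepG2, 72 hr exposure, 10-point 0.39–200 uM, duplicate, 0.5% DMSO final. Fix 3.7% formaldehyde 30 min RT, Triton X-100 0.5%, Hoechst 33342 2 ug/mL. ArrayScan 20x, six fields/well; DNA content per nucleus; bidirectional fit vs DMSO.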

[8] = APR_HepG2_CellLoss_72hr: Apredica 72-hour HepG2 Assay for Cell Loss (AID 2282915); conditions: high-content imaging
In short: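 HepG2 cells exposed 72 h to compound at 0.39–200 uM (10 concentrations, duplicate) in 0.5% DMSO. Fixed with 3.7% formaldehyde and Hoechst 33342-stained. Imaged at 20x; nuclear count gives cell number, fitted bidirectionally versus DMSO.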

[9] = APR_HepG2_P-H2AX_72hr: Apredica 72-hour HepG2 Assay for H2AX Phosphorylation (AID 2282916); conditions: imaging, actives raise or lower the signal;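 also: phospho-histone H2A.x immunostain intensity per cell marking DNA damage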
In short: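 Following 72 hr treatment with 0.39–200 uM compound, HepG2 cells were formaldehyde-fixed, permeabilized and stained for phospho-H2A.x; signal was measured by high-content imaging and fitted bidirectionally against DMSO controls.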

[10] = APR_HepG2_p53Act_24hr: Apredica 24-hour HepG2 Assay for p53 Activation (AID 2282913); conditions: high-content imaging, actives raise or lower the signal;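 also: p53 protein immunofluorescence averaged per cell in HepG2 with Hoechst nuclei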
In short: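 Read-out: Cy5 immunofluorescence for p53 in fixed, permeabilized HepG2, imaged by HCS with Hoechst-defined nuclei. Dosing was 24 hr at 0.39–200 uM in 0.5% DMSO. Curves were fitted bidirectionally relative to DMSO.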

Measured: AC50

Clc1cccc(Cl)c1Cl
inactive: [1] | [2] | [3] | [4] | [5] | [6] | [7] | [8] | [9]

O=C(O)C1(c2ccc3c(c2)OC[C@H](Cc2ccc(-c4ccccc4)cc2)[C@H]3O)CCCC1
inactive: [1] | [2] | [3] | [4]
active: [5] 105 µM | [6] 112 µM | [7] 118 µM | [8] 86.9 µM | [9] 106 µM

N#Cc1cccnc1
inactive: [1] | [2] | [3] | [4] | [5] | [6] | [7] | [8] | [9]

Oc1cc(Cl)c(Cl)cc1Cl
active: [1] 35.7 µM | [2] 27.7 µM | [3] 41.8 µM | [4] 38.6 µM | [6] 46.7 µM | [8] 44.6 µM | [9] 42.4 µM
inactive: [5] | [7]

Clc1cccc(Cl)c1
inactive: [1] | [2] | [3] | [4] | [5] | [6] | [7] | [8] | [9]

O=C(N[C@H]1CN2CCC1CC2)c1ccc2c(c1)OCCO2
inactive: [1] | [2] | [3] | [4] | [5] | [6] | [7] | [8] | [9]

CCCCCCCCCCCCc1cccc(S(=O)(=O)O)c1
inactive: [1] | [2] | [3] | [4] | [5] | [6] | [7] | [8] | [9]

Cc1cc(C)cc(C)c1
inactive: [1] | [2] | [3] | [4] | [5] | [6] | [7] | [8] | [9]

CC(C)O.CC(C)O.OCCN(CCO)CCO.OCCN(CCO)CCO.[Ti]
inactive: [1] | [2] | [3] | [4] | [5] | [6] | [7] | [8] | [9]

Oc1c(Cl)cc(Cl)cc1Cl
inactive: [2] | [4] | [5] | [6] | [10] | [8] | [9]

OCCN(CCO)CCO
inactive: [1] | [2] | [3] | [4] | [5] | [6] | [7] | [8] | [9]

CN(C)C(=S)S
active: [1] 19.8 µM | [2] 0.183 µM | [7] 0.0391 µM | [8] 0.238 µM | [9] 0.242 µM
inactive: [3] | [4] | [5] | [6]

COc1ccccc1N
active: [5] 29.3 µM
inactive: [1] | [2] | [3] | [4] | [6] | [7] | [8] | [9]

CC(C)(C)c1ccccc1O
inactive: [1] | [2] | [3] | [4] | [5] | [6] | [7] | [8] | [9]

— PubChem BioAssay (EPA / NIEHS)
